Results filed as inconclusive are left out. Entries that show only a call come without a potency. The source made the active and inactive calls. Calls follow the shape of the dose curve; as a rule, active = well fitted cell-killing curve with a large enough effect; inconclusive = small, poorly fitted or top-dose-only effect, or effect the other way; inactive = no such curve, though single readings can be large or run the other way.
test: Quantitative High-Throughput drug screen in 47 multiple myeloma cell lines against the NCATS MIPE library collection: KMS11_JCRBsus cell viability assay (AID 1919873); conditions: KMS11 myeloma viability, CellTiter-Glo ATP luminescence, 48 h; series mostly up to 45.8 µM; also: nearly all actives have a fitted effect of over 50% in size
How it was run: (§1)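 500 cells/well per myeloma line exposed to pinned MIPE 4.0 compounds for 48 h at 37 °C, 5% CO2. Viability read as ATP by CellTiter-Glo luminescence, normalised to DMSO-only (100%) and media-only (0%) wells.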
Potency is read from the fitted curve at half-maximal effect.

Row | SMILES | Potency
1 | NC(=O)c1cccc2[nH]c(-c3ccc([C@H]4CCCN4)cc3F)nc12 | inactive
2 | O=C(N[C@@H](c1ccccc1)[C@@H]1CCCCN1)c1cccc(C(F)(F)F)c1Cl | inactive
3 | CN(C[C@@H]1COCCO1)S(=O)(=O)Nc1ccc2ccc3ncc(-c4cnn(C)c4)cc3c(=O)c2c1 | 4.18 µM (active)
4 | O=c1[nH]cnc2c1ncn2[C@H]1CC[C@@H](CO)O1 | inactive
5 | N#CC(=C(N)Sc1ccccc1N)C(C#N)=C(N)Sc1ccccc1N | 8.33 µM (active)
6 | O=c1cc(-c2ccc(O)cc2)oc2cc(O)cc(O)c12 | 20.9 µM (active)
7 | Clc1ccc(-c2nc3sccn3c2C=NOCc2ccc(Cl)c(Cl)c2)cc1 | inactive
8 | CNC(=O)c1ccccc1Sc1ccc2c(C=Cc3ccccn3)n[nH]c2c1 | 1.18 µM (active)
9 | NC1=N[C@@]2(c3cc(NC(=O)c4ccc(F)cn4)ccc3F)COC[C@@H]2CS1 | 23.5 µM (active)
10 | CO[C@H]1C[C@@H]2CC[C@@H](C)[C@@](O)(O2)C(=O)C(=O)N2CCCC[C@@H]2C(=O)O[C@H]([C@H](C)C[C@@H]2CC[C@H](OP(C)(C)=O)[C@H](OC)C2)CC(=O)[C@H](C)C=C(C)[C@@H](O)[C@@H](OC)C(=O)[C@H](C)C[C@H](C)C=CC=CC=C1C | inactive
11 | CN(C)CCC=C1c2ccccc2COc2ccc(CC(=O)O)cc21 | inactive
12 | CC1(C)CCC(CN2CCN(c3ccc(C(=O)NS(=O)(=O)c4ccc(NCC5CCOCC5)c([N+](=O)[O-])c4)c(Oc4cnc5[nH]ccc5c4)c3)CC2)=C(c2ccc(Cl)cc2)C1 | inactive
13 | CCC(CC)[C@H](NC(C)=O)[C@@H]1[C@H](O)[C@@H](C(=O)O)C[C@@H]1N=C(N)N | inactive
14 | Nc1nc(F)nc2c1ncn2[C@@H]1O[C@H](COP(=O)(O)O)[C@@H](O)[C@H]1O | inactive
15 | Cc1nnc(C(C)C)n1C1C[C@H]2CC[C@@H](C1)N2CC[C@H](NC(=O)C1CCC(F)(F)CC1)c1ccccc1 (some centres undefined) | inactive
16 | COc1ccc(-c2oc3c(CC=C(C)C)c(OC4O[C@H](CO)[C@@H](O)[C@H](O)[C@@H]4O)cc(O)c3c(=O)c2OC2O[C@@H](C)[C@H](O)[C@@H](O)[C@@H]2O)cc1 (some centres undefined) | 23.5 µM (active)
17 | OC[C@H]1O[C@@H](Oc2cc(O)cc(C=Cc3ccc(O)cc3)c2)[C@H](O)[C@@H](O)[C@H]1O | inactive
18 | CCOC(=O)O[C@]1(C(=O)OCCl)CC[C@@H]2[C@H]3CCC4=CC(=O)C=C[C@]4(C)[C@@H]3[C@@H](O)C[C@@]21C | 0.264 µM (active)
19 | Cc1ccc(F)c(NC(=O)Nc2ccc(-c3cccc4[nH]nc(N)c34)cc2)c1 | 5.26 µM (active)
20 | CCNc1cc(NC2CCC(O)CC2)nc(Nc2ccc3c(ccn3Cc3ccccc3)c2)n1 (centres undefined) | 20.9 µM (active)
21 | COc1ccc(Cc2nccc3cc(OC)c(OC)cc23)cc1OC | 18.7 µM (active)
22 | N[C@H](CSC(c1ccccc1)(c1ccccc1)c1ccccc1)C(=O)O | 4.18 µM (active)
23 | O=C(Nc1ccccc1-c1cn2c(CN3CCNCC3)csc2n1)c1cnc2ccccc2n1 | 8.33 µM (active)
24 | CNC(=O)c1ccc2cc(C3(O)CCn4cncc43)ccc2c1 (centres undefined) | inactive
25 | Oc1ccc(C2CCN(c3ccnc4ccccc34)CC2)cc1O | 18.7 µM (active)
26 | O=C(CCN1CCN(C(=O)OCc2cc(Cl)cc(Cl)c2)CC1)c1ccc2[nH]c(=O)oc2c1 | inactive
27 | CCCCCN(C)CCC(O)(P(=O)(O)O)P(=O)(O)O | inactive
28 | CC(=O)O[C@]1(C(C)=O)CC[C@@H]2[C@@H]3C[C@H](C)C4=CC(=O)CC[C@]4(C)[C@H]3CC[C@@]21C | 20.9 µM (active)

test: Quantitative High-Throughput drug screen in 47 multiple myeloma cell lines against the NCATS MIPE library collection: KMS28BM_JCRB cell viability assay (AID 1919874); conditions: CellTiter-Glo ATP, 48 h; series mostly up to 45.8 µM; also: nearly all actives have a fitted effect of over 35% in size
How it was run: as §1

Row | SMILES | Potency
29 | NC(=O)c1cccc2[nH]c(-c3ccc([C@H]4CCCN4)cc3F)nc12 | inactive
30 | O=C(N[C@@H](c1ccccc1)[C@@H]1CCCCN1)c1cccc(C(F)(F)F)c1Cl | inactive
31 | Clc1ccc(-c2nc3sccn3c2C=NOCc2ccc(Cl)c(Cl)c2)cc1 | inactive
32 | CNC(=O)c1ccccc1Sc1ccc2c(C=Cc3ccccn3)n[nH]c2c1 | 23.5 µM (active)
33 | NC1=N[C@@]2(c3cc(NC(=O)c4ccc(F)cn4)ccc3F)COC[C@@H]2CS1 | 18.7 µM (active)
34 | CO[C@H]1C[C@@H]2CC[C@@H](C)[C@@](O)(O2)C(=O)C(=O)N2CCCC[C@@H]2C(=O)O[C@H]([C@H](C)C[C@@H]2CC[C@H](OP(C)(C)=O)[C@H](OC)C2)CC(=O)[C@H](C)C=C(C)[C@@H](O)[C@@H](OC)C(=O)[C@H](C)C[C@H](C)C=CC=CC=C1C | inactive
35 | CN(C)CCC=C1c2ccccc2COc2ccc(CC(=O)O)cc21 | inactive
36 | Cc1nnc(C(C)C)n1C1C[C@H]2CC[C@@H](C1)N2CC[C@H](NC(=O)C1CCC(F)(F)CC1)c1ccccc1 (some centres undefined) | inactive
37 | COc1ccc(-c2oc3c(CC=C(C)C)c(OC4O[C@H](CO)[C@@H](O)[C@H](O)[C@@H]4O)cc(O)c3c(=O)c2OC2O[C@@H](C)[C@H](O)[C@@H](O)[C@@H]2O)cc1 (some centres undefined) | 16.6 µM (active)
38 | OC[C@H]1O[C@@H](Oc2cc(O)cc(C=Cc3ccc(O)cc3)c2)[C@H](O)[C@@H](O)[C@H]1O | inactive
39 | CCOC(=O)O[C@]1(C(=O)OCCl)CC[C@@H]2[C@H]3CCC4=CC(=O)C=C[C@]4(C)[C@@H]3[C@@H](O)C[C@@]21C | inactive
40 | C[C@]12CC[C@@H]3c4ccc(O)cc4CC[C@H]3[C@H]1C[C@@H](O)[C@H]2O | inactive
41 | CS(=O)(=O)N(Cc1ccco1)CC(O)Cn1c2ccccc2c2ccccc21 (centres undefined) | 26.4 µM (active)
42 | Cc1ccc(F)c(NC(=O)Nc2ccc(-c3cccc4[nH]nc(N)c34)cc2)c1 | 8.33 µM (active)
43 | O=C1NC(=O)C(=Cc2ccc3nccnc3c2)S1 | 7.24 µM (active)
44 | CCC(=O)NC[C@H](Cc1ccc(OCCc2nc(-c3ccccc3)oc2C)cc1)NC(C)=CC(=O)c1ccc(C(F)(F)F)cc1 | inactive
45 | COc1ccc(Cc2nccc3cc(OC)c(OC)cc23)cc1OC | 20.9 µM (active)
46 | CNC(=O)c1ccc2cc(C3(O)CCn4cncc43)ccc2c1 (centres undefined) | inactive
47 | Oc1ccc(C2CCN(c3ccnc4ccccc34)CC2)cc1O | 4.69 µM (active)
48 | O=C(CCN1CCN(C(=O)OCc2cc(Cl)cc(Cl)c2)CC1)c1ccc2[nH]c(=O)oc2c1 | inactive
49 | CCCCCN(C)CCC(O)(P(=O)(O)O)P(=O)(O)O | inactive

— PubChem BioAssay (NCATS)
